The structures appear in SMILES notation. Several values for one entry are separate records, joined by “and”; a condition that tells them apart may be missing. Identical values can stand only once. Inconclusive results are not listed. Entries that show only a call come without a potency. Unmarked numbers belong to inactive results. Activity calls are given as the source filed them. Calls follow the shape of the dose curve; as a rule, active = well fitted inhibition curve with a large enough effect; inconclusive = small, poorly fitted or top-dose-only effect; inactive = no such curve, though single readings can be large or run the other way.

The experiment is described as follows: Primary qHTS for inhibitors of nuclear receptor binding SET domain protein 2 (NSD2) in an RCH-ACV wild type WT cells (2C) (AID 1645877). Also: nearly all actives have a fitted effect of over 70% in size. Particulars: RCH-ACV (leukaemia line) NSD2 WT (2C) viability, CellTiter-Glo, 72 h; series mostly up to 44.9 µM. An excerpt:
Assay Provider: Jonathan D. Licht, MD
University of Florida College of Medicine, Gainesville, FL
Mutations in epigenetic regulators are common in relapsed pediatric acute lymphoblastic leukemia (ALL). Here, we uncovered the mechanism underlying the relapse of ALL driven by an activating mutation of the NSD2 histone methyltransferase (p.E1099K). […] Correction of this mutation restored glucocorticoid sensitivity. The transcriptional response to glucocorticoids was blocked in NSD2 mutant cells due to depressed glucocorticoid receptor (GR) levels and the failure of glucocorticoids to autoactivate GR expression. […] Pre-treatment of NSD2 p.E1099K cell lines and PDX samples with PRC2 inhibitors reversed glucocorticoid resistance in vitro and in vivo.
High-throughput drug screening of isogenic RCH-ACV cell lines was performed at the National Center for Advancing Translational Science (NCATS), National Institutes of Health as previously described (1). Briefly, isogenic RCH-ACV NSD2 p.E1099K mutant (9B) and WT cells (2C) were plated at 500 cells/well in a 1536-well plate with a 72-hour incubation with compounds prior to addition of CellTiter-Glo to assess cell viability. NCATS libraries screened include: NPC, MIPE 5.0, Kinase and NPACT. To determine compound activity in the qHTS assay, the concentration-response data for each sample was plotted and modeled by a four-parameter logistic fit yielding IC50 and efficacy (maximal response) values. The area under the curve (AUC) of the dose-response curve ensures both efficacy (magnitude of cell killing) and potency (concentration that elicits cell killing) are accounted for in the analysis of activity.
1. Tobie D Lee, Olivia W Lee, Kyle R Brimacombe, Lu Chen, Rajarshi Guha, Sabrina Lusvarghi, Bethilehem G Tebase, Carleen Klumpp-Thomas, Robert W Robey, Suresh V Ambudkar, Min Shen, Michael M Gottesman, Matthew D Hall. A High-Throughput Screen of a Library of Therapeutics Identifies Cytotoxic Substrates of P-glycoprotein. Mol Pharmacol. 2019, Nov;96(5):629-640.
(In qHTS, concentration-response curves come from the screen itself.)
For `CC1CCC2(C=O)C(CO)=CCCC2C1(C)CC(=O)O` (stereo not given), the Potency result was “inactive”.
Turning to `COc1cccc(Nc2ncnn3ccc(CN4CC[C@@H](N)[C@H](O)C4)c23)c1`, the Potency is 4680 nM (active).
Same read-out and setting: to `COc1ccccc1Oc1ccc(N(Cc2cccnc2)S(=O)(=O)CC(F)(F)F)cc1` belongs “inactive”; to `C=C1CC23CC1CCC2C12OC(=O)C(C)(CCC1O)C2C3C(=O)O` (stereo not given), “inactive”.
Still for that read-out and setting: to `Cc1cc(Nc2cc(N3CCN(C)CC3)nc(/C=C/c3ccccc3)n2)n[nH]1` belongs 649 nM (active) and 742 nM (active).
On the same count and under the same terms, to `Cc1cccc(Oc2cnc(=O)[nH]c2)c1` belongs “inactive”; to `CC12CCC(C(OC3OC(COC4OCC(O)(CO)C4O)C(O)C(O)C3O)C1)C(C)(C)O2` (stereo not given), “inactive”.
As to `CCOC(=O)Nc1cc(-c2ccc(C)c(NS(C)(=O)=O)c2)nn2c(C)nnc12`, the Potency was 515 nM (active).
With `CNC12CC3C[C@@](C)(C1)C[C@](C)(C3)C2`, the Potency result is “inactive”.
On the same count and under the same terms, to `COc1cc(Br)c(S(=O)(=O)Nc2ccc(C(F)(F)F)c(O[C@@H]3CCN(C)C3)c2)cc1OC` belongs “inactive”; to `COC(=O)Cc1cc2c(c([N+](=O)[O-])c1)N(C(=O)CC[C@H](N)C(=O)O)CC2`, “inactive”.
The same measure, in the same setting: to `O=C1NC(=O)C(c2cn(-c3ccccc3)nc2-c2ccc(F)cc2)N1` (stereo not given) belongs “inactive”; to `Cc1ccccc1C#Cc1ccc(CCC(=O)O)cc1`, “inactive”.
For the compound `C[C@@H]1O[C@@H](O[C@H]2[C@H](O)[C@@H](O[C@@H]3O[C@H](CO)[C@@H](O)[C@H](O[C@@H]4O[C@H](CO)[C@@H](O)[C@H](O)[C@H]4O)[C@H]3O)[C@H](O[C@H]3CC[C@@]4(C)C(=CC[C@@H]5C4CC[C@@]4(C)C5C[C@@H]5OC6(CC[C@@](C)(CO[C@@H]7O[C@H](CO)[C@@H](O)[C@H](O)[C@H]7O)O6)[C@@H](C)[C@@H]54)C3)O[C@@H]2CO)[C@H](O)[C@H](O)[C@H]1O` (stereo not given in full), the activity change, negative = cell killing was -26.3% [at 9.23 µM].
Turning to `Nc1ncnc2c1ncn2CCNCCCCCO`, the Potency result was “inactive”.
Same read-out and setting: to `CC(=O)OC12COC1CC(O)C1(C)C(=O)C(O)C3=C(C)C(OC(=O)C(O)C(NC(=O)OC(C)(C)C)c4ccccc4)CC(O)(C(OC(=O)c4ccccc4)C21)C3(C)C` (stereo not given) belongs “inactive”; to `CC1CCC2C(C)(C)[C@@H](O)CC[C@]2(C)C12Cc1c(O)cc3c(c1O2)CN(C(CCC(=O)O)C(=O)O)C3=O` (stereo not given in full), “inactive”; to `CC(C)C(N)C(=O)OCCOCn1cnc2c(=O)[nH]c(N)nc21` (stereo not given), “inactive”.
The same measure, in the same setting: to `C[C@@]12C[C@]3(O)O[C@H](O1)[C@]1(COC(=O)c4ccccc4)[C@H]3C[C@@]12O[C@@H]1O[C@H](CO)[C@@H](O)[C@H](O)[C@H]1O` belongs “inactive”.
Turning to `C[C@@H]1O[C@@H](O[C@H]2[C@H](O[C@H]3[C@H](O[C@H]4CC[C@@]5(C)C(CC[C@]6(C)C5CC=C5[C@@H]7CC(C)(C)C[C@@H](O)[C@]7(C)CC[C@]56C)[C@@]4(C)CO)O[C@H](C(=O)O)[C@@H](O)[C@@H]3O)OC[C@H](O)[C@@H]2O)[C@H](O)[C@H](O)[C@H]1O` (stereo not given in full), the activity change, negative = cell killing was -3.15% [at 9.23 µM].
`Cc1cc(OCc2nc(-c3ccccc3Cl)cs2)ccc1OCC(=O)O`: the Potency entry was “inactive”.
Same read-out and setting: to `N=c1nc2n(cc1F)C1OC(CO)C(O)C1O2` (stereo not given) belongs 18.3 nM (active).
As to `CC1(C)CC[C@]2(C(=O)O[C@@H]3O[C@H](CO)[C@@H](O)[C@H](O)[C@H]3O)CC[C@]3(C)C(=CCC4[C@@]5(C)CC[C@H](O[C@@H]6O[C@H](C(=O)O)[C@@H](O)[C@H](O)[C@H]6O)C(C)(C)C5CC[C@]43C)C2C1` (stereo not given in full), the activity change, negative = cell killing is 4.17% [at 9.23 µM].
Turning to `CN(c1ccccc1CNc1nc(Nc2ccc3c(c2)CC(=O)N3)ncc1C(F)(F)F)S(C)(=O)=O`, the Potency was 1030 nM (active).
Turning to `O=C(CN1C(=O)C2(CCCC2)NCC1c1cc(F)cc(F)c1)Nc1ccc2c(c1)CC1(C2)C(=O)Nc2ncccc21` (stereo not given), the Potency result is “inactive”.
As to `C[C@@H]1O[C@@H](O[C@@H]2[C@@H](O)[C@H](O[C@H]3CC[C@@]4(C)C(CC[C@]5(C)C4CC=C4[C@@H]6CC(C)(C)CC[C@]6(C(=O)O[C@@H]6O[C@H](CO)[C@@H](O)[C@H](O)[C@H]6O)CC[C@]45C)C3(C)C)O[C@H](C(=O)O)[C@H]2O)[C@H](O)[C@H](O)[C@H]1O` (stereo not given in full), the activity change, negative = cell killing is -14.9% [at 9.23 µM].
For the compound `CCC(=O)O[C@H]1C(C)(C)[C@H]([C@@H](O)C(=O)OC)[C@]2(C)C(=O)[C@@]1(O)[C@H]1O[C@]13C1CC(=O)O[C@@H](c4ccoc4)[C@]1(C)CCC32` (stereo not given in full), the Potency result is “inactive”.
Turning to `O=C1CC2(CCCC2)[C@H](O)C(=O)N1CCCCN1CCN(c2ncccn2)CC1`, the Potency entry was “inactive”.
Turning to `C[C@@H]1O[C@@H](OC[C@H]2O[C@@H](Oc3cc(O)cc4c3C(=O)C(O)(Cc3ccc(O)cc3)O4)[C@H](O)[C@@H](O)[C@@H]2O)[C@H](O)[C@H](O)[C@H]1O` (stereo not given in full), the Potency entry was “inactive”.
`Nc1nc2c(ncn2[C@@H]2O[C@@H]3COP(=O)(O)O[C@H]3[C@H]2O)c(=O)[nH]1`: the Potency entry was “inactive”.
On the same count and under the same terms, to `C/C1=C\CC[C@]2(C)O[C@@H]2[C@H](O)[C@H](C(C)C)[C@H](OC(=O)/C=C/c2ccccc2)C1` belongs “inactive”; to `CC1=CC(=O)CC2C1(O)CCC(C)C21CC(c2ccoc2)OC1=O` (stereo not given), “inactive”; to `COc1ccc2cc(C(C)C(=O)Oc3ccc(C(N)=S)cc3)ccc2c1` (stereo not given), “inactive”.
With `COC(=O)c1ccnc(-c2cc(C(=O)NCCc3ccccc3)ccn2)c1`, the Potency result is “inactive”.
On the same count and under the same terms, then `C=C1CCC2C(C)(C(=O)O)CCCC2(C)C1CCC(C)CC(=O)O` (stereo not given), with “inactive”.
Turning to `CC1(C)C=CN2C(=O)C3=CCCN3C(=O)[C@@H]2C[C@@]12Nc1ccccc1C2=O`, the Potency entry was “inactive”.
Same read-out and setting: to `COc1ccc(F)cc1-c1cc(NC(=O)[C@@H]2CCCNC2)ncc1Cl` belongs 64.9 nM (active); to `COc1cc(O)c2c(c1)C1=C[C@H](O)[C@@H](O)C[C@]1(C)OC2=O`, “inactive”.
Turning to `CN(C)CCn1cc(S(=O)(=O)c2cccc(F)c2)c2cccnc21`, the Potency result is “inactive”.
As to `C=C(C(=O)O)C1CCC2(C)CCC(O)C(C)(O)C2C1` (stereo not given), the Potency result was “inactive”.
